High-throughput results (PubChem)
GRIN3A LBD mod: modulates the human NR3A ligand-binding domain | 340,000 tested, 2.5% active | Tm shift relative to glycine control, % at 25 µM | NR3A LBD differential scanning fluorimetry, Tm shift; 0% = protein alone, 100% = glycine-bound protein;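 active = melting temperature shift of at least 10% of the positive control shift, at one fixed dose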
Mdm2-MdmX inh: disrupts the human Mdm2-MdmX interaction; SaOS-2 split-luciferase Mdm2/MdmX complementation, luminescence; inhibition, % at 8 µM; 330,000 tested, 3% active; O15151+Q00987;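 active = inhibition of at least 50% at 8 µM in the primary screen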
Target sequence (O15151 whole entry, looked up): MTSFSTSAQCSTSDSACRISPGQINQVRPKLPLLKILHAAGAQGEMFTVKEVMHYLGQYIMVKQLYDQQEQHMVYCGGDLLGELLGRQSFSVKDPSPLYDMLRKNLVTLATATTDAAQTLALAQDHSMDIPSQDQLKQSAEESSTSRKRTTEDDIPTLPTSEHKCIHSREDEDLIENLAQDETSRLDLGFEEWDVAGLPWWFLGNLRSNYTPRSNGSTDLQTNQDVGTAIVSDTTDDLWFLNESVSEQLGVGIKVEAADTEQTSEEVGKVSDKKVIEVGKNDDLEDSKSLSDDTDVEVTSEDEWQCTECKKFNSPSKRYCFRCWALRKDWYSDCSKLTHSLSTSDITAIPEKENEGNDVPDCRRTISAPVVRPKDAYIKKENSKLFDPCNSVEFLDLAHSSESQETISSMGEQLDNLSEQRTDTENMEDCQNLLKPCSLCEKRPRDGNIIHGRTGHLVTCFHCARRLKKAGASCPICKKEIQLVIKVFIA
Target sequence (Q00987 whole entry, looked up): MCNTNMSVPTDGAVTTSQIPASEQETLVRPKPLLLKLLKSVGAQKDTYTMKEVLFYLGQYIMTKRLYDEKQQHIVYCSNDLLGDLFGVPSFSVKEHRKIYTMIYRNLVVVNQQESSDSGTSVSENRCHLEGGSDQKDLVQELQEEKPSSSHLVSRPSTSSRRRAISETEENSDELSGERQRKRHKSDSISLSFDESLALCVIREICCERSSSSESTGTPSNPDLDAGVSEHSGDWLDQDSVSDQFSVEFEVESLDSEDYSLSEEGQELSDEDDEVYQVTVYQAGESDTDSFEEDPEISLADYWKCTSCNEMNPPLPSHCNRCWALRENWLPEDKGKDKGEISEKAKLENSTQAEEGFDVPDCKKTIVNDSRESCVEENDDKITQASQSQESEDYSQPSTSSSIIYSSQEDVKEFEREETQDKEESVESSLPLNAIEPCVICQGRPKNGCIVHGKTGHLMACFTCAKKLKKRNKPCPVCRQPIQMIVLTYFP
CSC inhib: cancer stem cell inhibition | cancer stem cell-like cells viability, luminescence | inhibition, % at 7.5 µM | 300,000 tested, 1.1% active | AID 2717; in the data active = inhibition above about 75%; inconclusive = no clear call, values can overlap the other calls; tested in HMLE shEcad cells
Beta apoptosis: beta cell apoptosis inhibition; INS-1E cytokine-induced death, ATP luminescence, 48 h; percent of positive-control rescue, neutral wells zero; 300,000 tested, 0.8% active; protection from apoptosis, % (no concentration beside the values); AID 435005;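 active = Every replicate reaches about 75%, or at least half do and their mean reaches it too, limit read from the data; inconclusive = At least half of replicates reach the limit but their mean does not; inactive = Under half of replicates reach the limit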;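 also: 0% = cytokine-treated negative control wells and 100% = positive control rescue; higher means more ATP so stronger rescue from cytokine killing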
MPTP block: inhibitors of mitochondrial permeability transition pore; isolated mouse mitochondria, Ca2+ swelling absorbance, 30 min; inhibition, % at 10 µM; 360,000 tested, 1.4% active;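 active = inhibition of 50% or more, scaled per plate between neutral and stimulator controls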;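 also: 0% = DMSO wells given calcium and 100% = 1 mM EGTA wells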
Gli-Sufu antag: antagonists of Gli-Sufu signaling; Sufu-KO-LIGHT fibroblasts, Gli luciferase reporter luminescence; inhibition, % at 5 µM; 340,000 tested, 0.74% active;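 active = inhibition above about 55%, limit read from the data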;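 also: 0% = DMSO-treated cells and 100% = wells with medium but no cells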
Mdm2 MdmX conf: human Mdm2/MdmX binding inhibition, confirmed; 10,000 tested, 55% active; inhibition, % at 8 µM; AID 489028; shares compounds with Mdm2-MdmX inh; luminescent assay; in the data active = inhibition above about 40%
Full FLuc ctr: full-length luciferase inhibition in Mdm2/MdmX counter-screen | AID 504607 | 6,200 tested, 77% active | shares compounds with Mdm2-MdmX inh | SaOS-2 full-length luciferase counterscreen, luminescence | inhibition, % at 8 µM;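 active = mean inhibition at 8 µM reaching about 37%, which flags the compound as non-specific, limit read from the data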;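 also: p53-null SaOS-2 cells with luciferase driven by a doxycycline-inducible promoter; compound on cells about two nights before reading with doxycycline added after day one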
Active calls of the source: *; u = inconclusive; x = no result given. Compounds with a hit are over-represented: about 6.6% of the library has one in this group of screens.

SMILES | GRIN3A LBD mod | Mdm2-MdmX inh | CSC inhib | Beta apoptosis | MPTP block | Gli-Sufu antag | Mdm2 MdmX conf | Full FLuc ctr
CN(C)c1ccc(CCc2ccc(N)cc2)cc1 | -1 | 8 | 26 | 1 | 2 | 16 | x | x
O=[N+]([O-])c1ccc(N/N=C2\CC3CC=CC23)cc1 (centres undefined) | -4 | -42 | -9 | 9 | -1 | -8 | x | x
CC(=O)Nc1sc(C)c(C)c1C(=O)OCC(=O)N(CC(C)C)c1c(N)n(Cc2ccccc2)c(=O)[nH]c1=O | -3 | 100* | 81* | -5 | 0 | 2 | 19 | x
Cc1cc(C)c2nc(C)cc(N/N=C/c3ccc(O)cc3)c2c1 | 5 | 98* | 103* | x | 7 | 9 | 100* | 50*
O=[N+]([O-])c1nc2ccccc2[nH]1 | -2 | x | x | x | -1 | 5 | x | x
Cc1cccc(C)c1NC(=O)CNC(=O)c1ccc(COc2ccccc2)cc1 | -1 | 7 | 8 | -7 | 0 | 3 | x | x
COc1ccc(C(=O)c2ccc(N(C)C)cc2)c(OC)c1 | 0 | 62* | 72 | 11 | -1 | -5 | 48* | 37*
Cc1cc(Cl)n2ncc(-c3ccccc3)c2n1 | 0 | 63* | -2 | -8 | 3 | -16 | 8 | x
CCN1C(=O)c2cccc3c(Cl)ccc1c23 | -1 | 50* | -19 | x | 0 | 6 | -5 | x
Cc1ccc2c(c1)-n1c(nc3ccc(C)cc3c1=O)C(Cc1ccccc1)NC2=O (centres undefined) | x | -4 | x | -1 | x | x | x | x
O=[N+]([O-])c1ccc(S(=O)(=O)Nc2ccncc2)cc1 | 0 | 50* | x | x | 0 | 18 | 8 | x
COc1ccccc1-c1nnc2n1N=C(c1ccc(O)c(O)c1)CS2 | -1 | 50* | -14 | 30 | 4 | 50 | 58* | 140*
O=C(NCc1ccco1)c1ccc(S(=O)(=O)N2CCCCC2)cc1 | 0 | -13 | 18 | -7 | -3 | 3 | x | x
CCc1ccc(NC(=O)c2ccc3c(c2)C(=O)N(CCOC)C3Nc2ccc(CC)cc2)cc1 (centres undefined) | 2 | 81* | 12 | 15 | 2 | -18 | 40* | 99*
CC(=O)OCCCNc1cc(Sc2nc3ccccc3s2)c2nonc2c1[N+](=O)[O-] | -29 | 100* | 76* | -5 | 4 | 6 | 77* | 52*
O=C(CCCN1C(=O)/C(=C/c2ccccc2Cl)SC1=S)NNC(=O)c1ccccc1Cl | -6 | 56* | 29 | 3 | 1 | 31 | 29 | x
Cn1c(=O)c(/C(N)=N/OC(=O)c2ccccc2)cn(-c2ccccc2)c1=O | -2 | 58* | -4 | 1 | 6 | 6 | 25 | x
Cc1ccsc1C(=O)N1CCN(c2ncc(C(F)(F)F)cc2Cl)CC1 | 1 | 34 | 13 | -1 | -1 | 14 | x | x
CCCCC(=O)NC(c1cccs1)c1cc(Cl)c2cccnc2c1O (centres undefined) | -4 | 85* | 120* | 94* | 8 | 22 | 75* | 28
COCCn1c(SCC(=O)c2c(-c3ccccc3)n(C)c3ccccc23)nnc1-c1ccncc1 | -2 | -1 | 6 | -3 | 2 | 1 | x | x
c1ccc(OCCNc2nc(NCC3CC3)nc3ccsc23)cc1 | x | x | x | x | 8 | x | x | x
COC(=O)c1cc(NC(=O)/C=C/c2ccc3c(c2)OCO3)cc(C(=O)OC)c1 | -6 | 67* | 55 | 10 | 8 | 8 | 22 | 102*
COc1ccc(Cl)cc1NC(=O)CN(C)C1CCCCC1 | 3 | 13 | 9 | 1 | 38 | -3 | x | x
CC(C)(C)n1nnnc1C(c1ccccc1)N1CCN(c2ncc(C(F)(F)F)cc2Cl)CC1 (centres undefined) | x | x | x | x | 3 | x | x | x
O=C(c1cc(COc2cccc3cccnc23)on1)N1CCC[C@H]1CO | x | x | x | x | 0 | x | x | x
SMILES | GRIN3A LBD mod | Mdm2-MdmX inh | CSC inhib | Beta apoptosis | MPTP block | Gli-Sufu antag | Mdm2 MdmX conf | Full FLuc ctr
CCOC(=O)c1c(C)[nH]c(C(=O)OCC(=O)Nc2cc(C)ccc2OC)c1C | 3 | 99* | x | 5 | 0 | 6 | 6 | x
CC(C)c1ccc(N(C(=O)c2ccc3c(c2)OCO3)C2C=CS(=O)(=O)C2)cc1 (centres undefined) | -3 | 20 | -5 | 0 | 1 | -10 | x | x
COCCNC(=O)CN(Cc1ccccc1)C(=O)CCC(=O)Nc1nccs1 | 1 | 9 | -6 | 1 | -2 | 27 | x | x
O=C(c1ccc(Br)cc1)C(CN1CCOCC1)c1ccccc1 (centres undefined) | 0 | 91* | 68 | 5 | -1 | 9 | 56* | 25
O=C(COC(=O)CNC(=O)C1CCCCC1)Nc1ccc(Cl)cc1F | -2 | -16 | 1 | -6 | 6 | 36 | x | x
Cc1ccc(C)c(N2CCN(C(=O)C(Cc3ccccc3)n3cccc3)CC2)c1 (centres undefined) | 5 | 50* | 30 | -2 | 3 | 6 | 28 | x
Cc1c(-c2ccc(/C=N/NC(=O)C(=O)Nc3ccccc3F)o2)cccc1[N+](=O)[O-] | 1 | 56* | -9 | -2 | 8 | 1 | -1 | x
C[C@@H]1CN([C@@H](C)CO)C(=O)CCCn2nncc2CO[C@H]1CN(C)C(=O)Nc1ccc(F)cc1 | x | x | x | x | -2 | x | x | x
Cc1cccc(NC(=O)CSc2nc(C)c(CC(=O)c3ccc(Br)cc3)c(C)c2C#N)c1C | -1 | 100* | 36 | u | -2 | -4 | 6 | x
CCn1nccc1NC(=O)c1csc([C@@H]2C[C@H](O)[C@@H](CO)O2)n1 | x | x | x | x | 0 | x | x | x
CCn1c(SCC(=O)N2CCN(c3ccccc3)CC2)nc2c([nH]c3ccccc32)c1=O | 3 | 58* | 14 | 19 | -1 | 19 | 28 | 86*
COc1ccc(-c2cc(C(=O)Nc3ccccc3N3CCOCC3)c3ccccc3n2)cc1OC | -2 | 53* | 40 | 15 | -2 | 18 | 58* | 75*
COc1ccc2c(c1)C(C)(CCN)C(=O)N2C (centres undefined) | -1 | 12 | -9 | -1 | -1 | 0 | x | x
Cc1nn(-c2ccccc2)c2nc3c(cc12)C(=O)CCC3 | -1 | 6 | -3 | x | 0 | -14 | x | x
